Assay outcomes from PubChem BioAssay.
BCR signal inh = chronic active BCR signaling inhibition. actives 0.05% (n = 340,000). Potency, µM (series often up to 46.1 µM), for the others: at the highest dose activity change, negative = inhibition, usual class: inhibitors. ABC-DLBCL IkBa-CBG/CBR reporter, luminescence ratio, 4 h. AID 493014; active = well fitted inhibition curve with a large enough effect in the signal ratio, with a control signal flat, not every such curve was filed as active; inconclusive = small, poorly fitted or top-dose-only effect, or effect the other way, or a change in a side signal; the % refers to the signal ratio;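 note: plate controls were basal doxycycline-induced cells for no effect and cells given 10 µM MG132 for full effect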
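Concentration-response series (up to 46 uM) were applied to TMD8 dual-reporter cells for 4 h at 37C with doxycycline. Green/red ratio, after filter-overlap correction, defined %Activity; red signal alone was normalised to basal cells and zero luminescence.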
Mito fusion yeast = blocks mitochondrial division or promotes mitochondrial fusion; actives 0.23% (n = 320,000); S. cerevisiae fusion-defective mutant growth rescue, CellTiterGlo 48 h; AID 485298; Potency, µM (series often up to 46.1 µM), without a hit: at the highest dose growth rescue (activation), usual class: activators; note: % of control where 0% means no effect; nearly all actives have a fitted effect of over 45% in size
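Temperature-sensitive fusion-defective S. cerevisiae (e.g. fzo1-1, mgm1-5) were grown with compound in YPEG medium (3% ethanol, 3% glycerol) for 48 hours at 37C. Growth rescue was measured as viability by CellTiterGlo luminescence after 10 minutes at ambient.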
a7 integrin act = activates integrin-mediated alleviation for muscular dystrophy; alpha7betagal myoblasts, beta-gal FDG fluorescence, 48 h; Potency, µM (titrated, usually from 38.3 µM), without a hit: top-dose activation, usual class: activators; actives 0.064% (n = 350,000);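 note: 100% = response of the positive control SU9516; nearly all actives have a fitted effect of over 60% in size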
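alpha7betagal+/- myoblasts (passage 13, 250/well) treated 48 h at 37C with compounds at 1:260 dilution of DMSO stock. Lysed, then beta-galactosidase activity read as FDG fluorescence (ex 480/em 540) after 30 min, with pre-read for autofluorescence.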
uPA generation = cell surface uPA generation inhibition; Potency, µM (highest dose often 38.3 µM), for inactives: at the top dose activity change, negative = inhibition, actives largely listed as inhibitors; actives 0.31% (n = 330,000); cell surface uPA generation assay, qHTS; active = well fitted inhibition curve with a large enough effect; inconclusive = small, poorly fitted or top-dose-only effect; inactive = no such curve, though single readings can be large or run the other way; tested in mouse RAW 264.7 cells; note: % is set by controls: 0 for no effect and ±100 for the full control effect; nearly all actives have a fitted effect of over 55% in size
Gal4-VP16 FLuc = Gal4-VP16 reporter inhibition counter-screen; Drosophila S2 Gal4-VP16 UAS-luciferase, luminescence, 20 h; Potency, µM (highest dose often 53.6 µM), inactives show at the top dose activity, negative = inhibition, actives largely listed as inhibitors; actives 3.5% (n = 310,000);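 note: Gal4-VP16 expression switched on by copper sulfate through the metallothionein promoter; % is set by controls: 0 for no effect and ±100 for the full control effect; nearly all actives have a fitted effect of over 50% in size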
RORg inh = inhibitors of mouse ROR gamma transcriptional activity; actives 5.4% (n = 310,000); Drosophila S2 Gal4-RORgamma UAS-luciferase reporter, 20 h; AID 2551; Potency, µM (doses to about 53.6 µM), for the others: at the highest dose activity change, negative = inhibition, most hits filed as inhibitors; note: % is set by controls: 0 for no effect and ±100 for the full control effect; nearly all actives have a fitted effect of over 60% in size
Target sequence (P51450 whole entry, looked up, the tested form may be a part): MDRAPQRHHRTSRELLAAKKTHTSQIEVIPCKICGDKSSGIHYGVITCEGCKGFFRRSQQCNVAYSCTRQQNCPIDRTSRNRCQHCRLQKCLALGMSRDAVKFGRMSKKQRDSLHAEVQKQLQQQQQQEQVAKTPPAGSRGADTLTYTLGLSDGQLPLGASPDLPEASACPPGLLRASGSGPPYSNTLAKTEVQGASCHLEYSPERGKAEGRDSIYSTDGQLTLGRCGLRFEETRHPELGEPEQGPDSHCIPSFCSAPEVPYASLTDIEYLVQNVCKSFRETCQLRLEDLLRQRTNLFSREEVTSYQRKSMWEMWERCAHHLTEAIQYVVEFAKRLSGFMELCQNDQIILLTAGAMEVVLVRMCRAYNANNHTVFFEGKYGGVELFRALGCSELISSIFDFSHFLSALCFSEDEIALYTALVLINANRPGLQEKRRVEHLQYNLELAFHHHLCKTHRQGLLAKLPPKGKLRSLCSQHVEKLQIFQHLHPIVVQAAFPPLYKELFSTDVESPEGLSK
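Stable Schneider cell line, Gal4 DNA-binding domain fused to ROR gamma, UAS-luciferase. Cmpd 1 hr RT → CuSO4 700 uM final → 20 hr RT → luciferase reagent 10 min → luminescence.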
* marks the source's active call; other numbers are inactive results; ? = inconclusive; · = no result shown; ! = repeats disagree. Sampled rows, rich in hits. Any-hit rate of the full collection: about 5.5%. Unless noted, calls come from the whole dose curve; as a rule, active = well fitted curve in the direction sought with a large enough effect; inconclusive = small, poorly fitted or top-dose-only effect, or another doubt; inactive = no such curve, though single readings can be large; an effect the other way counts as inactive or inconclusive. Potency is the fitted concentration of half-maximal effect.

SMILES | BCR signal inh | Mito fusion yeast | a7 integrin act | uPA generation | Gal4-VP16 FLuc | RORg inh
O=[N+]([O-])c1cc(S(=O)(=O)c2ccc(O)c([N+](=O)[O-])c2)ccc1O | ? | 0% | 23% | 3% | -10% | -4%
COC(=O)[C@]12C(=O)C(C)=C(O)[C@@]1(C)C(C)=CC1[C@@]34CC[C@@H](OC(C)=O)C(C)(C)C3C(C[C@]12C)OC4=O (stereo not given in full) | -2% | 0% | -25% | -14% | -5% | ?
Oc1ccc2c3c1O[C@H]1[C@H](O)CC[C@@]4(O)[C@@H](C2)N(CC2CC2)CC[C@]314 | · | · | · | · | -4% | 20%
CCCOc1ccc(C(=O)NC(=S)N2C[C@H]3C[C@H](C2)c2cccc(=O)n2C3)cc1 | ? | 0% | -10% | -5% | ? | 8.9µM*
O=C(Nc1ncc(Cc2ccccc2)s1)C1=NCCN1 | 0% | 0% | 1% | 3% | ? | 2µM*
O=C1CC(c2cccc(Br)c2)c2cc3c(cc2N1)CCC3 (stereo not given) | ? | -12% | -46% | ? | ? | 22%
FC(Cl)(Cl)Cl | · | · | · | · | -2% | 7%
S=C1NC2(CCCCC2)NC12CCCCC2 | -4% | -14% | -5% | 5% | ? | 8.9µM*
NC(N)=Nc1ccc2[nH]c3c(c2c1)C[C@@]1(O)[C@H]2Cc4ccc(O)c5c4[C@@]1(CCN2CC1CC1)[C@H]3O5 | 23µM* | -33% | · | -25% | · | ·
CN1C2C(Br)CCCCN2c2ccc(F)cc2S1(=O)=O (stereo not given) | ? | 13% | -140% | -13% | -6% | 39%
O=C(O)c1ccccc1SCC(=O)N1c2ccccc2Sc2ccccc21 | -1% | 2% | -1% | 2% | 14µM* | -12%
COc1cc(C(=O)N/N=C/c2ccc(OC(=O)N3CCOCC3)cc2)cc(OC)c1OC | ? | -7% | ? | ? | -8% | -18%
CCCCCCCCCCCCCCCC[n+]1ccccc1 | · | · | -65% | 0.71µM*! | 16µM* | ?
C[C@H]1CC[C@@]2(C)[C@@H](CC[C@@H]3[C@@H]2CC[C@]2(C)[C@@H](O)CC[C@@H]32)C1 | -8% | 13µM* | -21% | -5% | 0% | -19%
c1ccc(P(c2ccccc2)c2ccccc2)cc1 | · | · | · | · | -11% | -22%
CCCCCCCCCCCCCl | · | · | · | · | -7% | 13%
CCOC(=O)N1CCN(c2ncnc3c2[nH]c2ccc(F)cc23)CC1 | ? | 6% | -60% | -12% | 7.1µM* | ?
CCCCCn1c(=O)c(C(=O)Nc2ncccc2C)c(O)c2ccccc21 | 0% | -2% | 0% | -8% | 8.9µM* | 8.9µM*
C=CCCC#N | · | · | · | · | -13% | -8%
CC(C)(COCC1CO1)COCC1CO1 (stereo not given) | · | · | · | · | -21% | -1%
C#CCO | · | · | · | · | 3% | -9%
CC[n+]1c(-c2ccccc2)c2cc(N)ccc2c2ccc(N)cc21 | · | · | -43% | -12% | 11µM* | ?
O=Cc1cn(CCCOc2ccccc2)c2ccccc12 | -2% | 18% | -2% | 0% | ? | -1%
Clc1nc(Cl)nc(Nc2ccccc2Cl)n1 | · | · | · | · | -3% | -14%
COc1ccc2cc1Oc1ccc(cc1)CC1c3c(cc(OC)c4c3Oc3cc5c(cc3O4)CCNC5C2)CCN1C (stereo not given) | ? | -6% | -21% | ? | 7.1µM* | 4.5µM*
SMILES | BCR signal inh | Mito fusion yeast | a7 integrin act | uPA generation | Gal4-VP16 FLuc | RORg inh
CC(C)C[C@H](NC(=O)[C@H](CC(C)C)NC(=O)[C@H](Cc1ccccc1)NC(=O)[C@@H](N)Cc1ccc(O)cc1)C(=O)N[C@@H](CCCN=C(N)N)C(=O)N[C@@H](CC(N)=O)C(=O)N1CCC[C@H]1C(=O)O | · | · | · | · | 5% | 5%
COc1ccc(C(=O)c2nc3ccccc3n2C(C)C)cc1 | -1% | -1% | 6% | 29% | -2% | -14%
C/C(=N\NC(=O)c1cc(-c2cccnc2)nc2ccccc12)c1ccc(O)cc1O | -11% | 4% | 1% | 11µM* | 0.56µM* | 0.63µM*
CC(C)(OOC(C)(C)c1ccccc1)c1ccccc1 | · | · | · | · | 4% | 43%
O=C(Nc1cc(C(F)(F)F)cc(C(F)(F)F)c1)c1cc(Cl)ccc1O | · | · | · | · | 1µM* | 0.89µM*
CC(C)Oc1ccc(CNC(=O)Oc2ccccc2)cc1 | 1% | -2% | -11% | ? | 30% | 30%
